Reference: PubChem BioAssay (NCI)
This is part of a sample that, as a whole, favours compounds with a hit. Of some 83,000 tested, about 20% had one in any assay.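 Plates (96-well) were seeded with cells, treated with compound at one concentration, and incubated for 48 hours before percent growth was determined.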 Activity calls are given as the source filed them. The calls were made as follows: active = growth percent below 10; inactive = the rest.

What was measured:
Assay in all cases: NCI-60 one-dose screen, 48 h (100 = growth as untreated, 0 = no growth, -100 = all killed)
HT29 colon = settings: 10 µM unless noted
SNB-19 CNS = settings: 10 µM unless noted
U251 CNS = settings: 10 µM unless noted
PC-3 prostate = settings: 10 µM unless noted
SK-MEL-5 melanoma = settings: 10 µM unless noted
UACC-62 melanoma = settings: 10 µM unless noted
LOX IMVI melanoma = settings: 10 µM unless noted
SK-MEL-28 melanoma = settings: 10 µM unless noted
SK-MEL-2 melanoma = settings: 10 µM unless noted
EKVX NSCLC = settings: 10 µM unless noted
SN12C renal = settings: 10 µM unless noted
UO-31 renal = settings: 10 µM unless noted
TK-10 renal = settings: 10 µM unless noted
ACHN renal = settings: 10 µM unless noted
CAKI-1 renal = settings: 10 µM unless noted
A498 renal = settings: 10 µM unless noted
CCRF-CEM leukemia = settings: 10 µM unless noted
MOLT-4 leukemia = settings: 10 µM unless noted
SNB-75 CNS = settings: 10 µM

Measured: growth

Cc1cc(N/N=C/c2nc(-c3ccc(Br)cc3)oc2C)c2cc(Cl)ccc2n1
inactive: HT29 colon 13.5% | SNB-19 CNS 60.1% | U251 CNS 13.9% | PC-3 prostate 80.7% | SK-MEL-5 melanoma 92.6% | UACC-62 melanoma 82.9% | LOX IMVI melanoma 20.8% | SK-MEL-28 melanoma 60.7% | SK-MEL-2 melanoma 110% | EKVX NSCLC 95.7% | SN12C renal 48.4% | UO-31 renal 86.6% | TK-10 renal 114% | ACHN renal 86.9% | CAKI-1 renal 96.2% | A498 renal 85.5%
active: CCRF-CEM leukemia -16.6% | MOLT-4 leukemia 3.49%

COc1ccc(C(=O)c2cc(OC)c(OC)c(OC)c2OC)cc1O
inactive: HT29 colon 55.6% | SNB-19 CNS 40.6% | U251 CNS 33.4% | PC-3 prostate 68.4% | UACC-62 melanoma 40.3% | LOX IMVI melanoma 38.7% | SK-MEL-28 melanoma 45.6% | EKVX NSCLC 93.8% | SN12C renal 40.5% | UO-31 renal 56.5% | TK-10 renal 95.9% | ACHN renal 54.5% | CAKI-1 renal 55.4% | A498 renal 67.7% | MOLT-4 leukemia 44.2%
active: SK-MEL-5 melanoma 2.02%

C=C1CCC2C(C)(CO)C(O)CCC2(C)C1C/C=C1/C(=O)OCC1Oc1ccccc1C (stereo not drawn)
active: LOX IMVI melanoma 2.56%
inactive: HT29 colon 42.8% | SNB-19 CNS 83.4% | U251 CNS 88.4% | PC-3 prostate 86.3% | SK-MEL-5 melanoma 93.6% | UACC-62 melanoma 77.3% | SK-MEL-28 melanoma 98% | SK-MEL-2 melanoma 87.5% | EKVX NSCLC 101% | SN12C renal 85.9% | UO-31 renal 93% | TK-10 renal 136% | ACHN renal 91.6% | A498 renal 108% | CCRF-CEM leukemia 20.3% | MOLT-4 leukemia 92.5%

COc1c2occc2c(OC)c2c(=O)c(-c3cc(-c4ccc(F)cc4)c(C#N)c(N)n3)c(C)oc12
inactive: HT29 colon 14.2% | U251 CNS 30.6% | PC-3 prostate 22.8% | SK-MEL-5 melanoma 37.1% | SK-MEL-2 melanoma 59.9% | EKVX NSCLC 32% | SN12C renal 39.5% | UO-31 renal 25.3% | TK-10 renal 53.7% | ACHN renal 41.8% | CAKI-1 renal 50.5% | A498 renal 25.7% | CCRF-CEM leukemia 16%
active: LOX IMVI melanoma 6.13% | MOLT-4 leukemia 5.86%

Cc1ccc(-c2csc(NC(=O)CCCCl)n2)cc1
inactive: HT29 colon 93.9% | SNB-19 CNS 86.5% | U251 CNS 95.4% | PC-3 prostate 95.4% | SK-MEL-5 melanoma 93.9% | UACC-62 melanoma 88.6% | LOX IMVI melanoma 98.3% | SK-MEL-28 melanoma 107% | SK-MEL-2 melanoma 92.2% | SN12C renal 89.2% | UO-31 renal 74.5% | TK-10 renal 98.8% | ACHN renal 99.2% | CAKI-1 renal 91.6% | A498 renal 82.3% | CCRF-CEM leukemia 96.3% | MOLT-4 leukemia 79.1%

COc1ccc(C(=O)N2NC(=O)/C(=C/c3cn(-c4ccccc4)nc3-c3ccccc3)N=C2c2ccccc2)cc1
inactive: HT29 colon 99% | U251 CNS 91.2% | PC-3 prostate 95.3% | SK-MEL-5 melanoma 105% | UACC-62 melanoma 93% | LOX IMVI melanoma 99.2% | SK-MEL-28 melanoma 105% | EKVX NSCLC 96.1% | SN12C renal 95% | UO-31 renal 93.7% | TK-10 renal 103% | ACHN renal 106% | CAKI-1 renal 95.6% | A498 renal 77.6%

S=C(S)NCCc1c[nH]c2ccccc12
inactive: HT29 colon 110% | SNB-19 CNS 96.3% | U251 CNS 108% | PC-3 prostate 91.4% | UACC-62 melanoma 88.4% | LOX IMVI melanoma 87.2% | SK-MEL-28 melanoma 113% | SK-MEL-2 melanoma 99.6% | EKVX NSCLC 100% | SN12C renal 91.8% | UO-31 renal 62.8% | TK-10 renal 128% | ACHN renal 101% | CAKI-1 renal 81.2% | CCRF-CEM leukemia 81.5% | MOLT-4 leukemia 93.6%

Cc1ccc(C(=O)C2=Cc3cc4ccccc4n3Cc3cnnn32)cc1
inactive: HT29 colon 106% | SNB-19 CNS 93% | U251 CNS 100% | PC-3 prostate 87.7% | SK-MEL-5 melanoma 93.5% | UACC-62 melanoma 85.1% | LOX IMVI melanoma 110% | SK-MEL-28 melanoma 102% | SK-MEL-2 melanoma 94.4% | EKVX NSCLC 107% | SN12C renal 94.5% | TK-10 renal 94.9% | ACHN renal 109% | CAKI-1 renal 101% | A498 renal 107% | CCRF-CEM leukemia 103% | MOLT-4 leukemia 101%

Cc1ccc2nc(-c3cc4c([nH]c5ccccc54)c(-c4ccc(F)c(F)c4)n3)[nH]c2c1
inactive: HT29 colon 18.7% | SNB-19 CNS 112% | U251 CNS 64% | PC-3 prostate 72.6% | SK-MEL-5 melanoma 61.1% | UACC-62 melanoma 90.4% | LOX IMVI melanoma 11.7% | SK-MEL-28 melanoma 101% | SK-MEL-2 melanoma 94% | SN12C renal 81.8% | TK-10 renal 117% | ACHN renal 85.9% | CAKI-1 renal 93.6% | A498 renal 106% | CCRF-CEM leukemia 16.8% | MOLT-4 leukemia 35.4%

Fc1ccc(CNCCNc2ncnc3c2cnn3-c2ccccc2)cc1
inactive: HT29 colon 93.1% | U251 CNS 84% | PC-3 prostate 86.6% | SK-MEL-5 melanoma 87.4% | UACC-62 melanoma 101% | LOX IMVI melanoma 89.4% | SK-MEL-28 melanoma 110% | SK-MEL-2 melanoma 113% | SN12C renal 89.2% | UO-31 renal 62.1% | TK-10 renal 102% | ACHN renal 100% | CAKI-1 renal 87.2% | A498 renal 77.1% | CCRF-CEM leukemia 86.9% | MOLT-4 leukemia 89.1%

COc1ccc(CCNC2=CC(=O)CCC2)cc1OC
inactive: SNB-75 CNS 92.9% | SNB-19 CNS 105% | U251 CNS 107% | PC-3 prostate 93% | SK-MEL-5 melanoma 101% | UACC-62 melanoma 109% | LOX IMVI melanoma 96.3% | SK-MEL-28 melanoma 111% | EKVX NSCLC 110% | SN12C renal 102% | UO-31 renal 81.2% | TK-10 renal 115% | ACHN renal 110% | CAKI-1 renal 102% | A498 renal 105% | CCRF-CEM leukemia 102% | MOLT-4 leukemia 76.2%

COc1cc(NCCCCCN)c2ncccc2c1
inactive: HT29 colon 118% | U251 CNS 107% | PC-3 prostate 108% | SK-MEL-5 melanoma 111% | LOX IMVI melanoma 103% | SK-MEL-28 melanoma 114% | SK-MEL-2 melanoma 126% | EKVX NSCLC 113% | UO-31 renal 86.9% | TK-10 renal 119% | CAKI-1 renal 96.7% | A498 renal 116% | MOLT-4 leukemia 88.3%
active: CCRF-CEM leukemia -24%

COc1ccc(-c2[nH]nc(N)c2-c2cc(OC)c3c(c2)OCO3)cc1
inactive: HT29 colon 26% | SNB-19 CNS 68.8% | U251 CNS 54.7% | PC-3 prostate 93.7% | UACC-62 melanoma 37.2% | LOX IMVI melanoma 56.5% | SK-MEL-28 melanoma 60% | EKVX NSCLC 72.9% | SN12C renal 52% | UO-31 renal 68.1% | TK-10 renal 84.8% | ACHN renal 73.8% | CAKI-1 renal 53.4% | A498 renal 43.2% | MOLT-4 leukemia 25.7%
